An excerpt weighted towards active compounds, which were near 3.4% of everything screened.
p53ts 39C tox = qHTS Screen for Compounds that Selectively Target Cancer Cells with p53 Mutations: Cytotoxicity of p53ts Cells at the Nonpermissive Temperature; hit rate 1.5% among 130,000; Potency, µM (doses to about 46.1 µM), for the others: at the top dose activity change, negative = cell killing, most hits filed as cytotoxic; AID 902, 2007; H1299-p53A138V viability at 39C, ATP luminescence, 24 h; also: % is scaled to controls: 0 for no effect and ±100 for the full control effect; nearly all actives have a fitted effect of over 55% in size
FLuc inh = qHTS Assay for Inhibitors of Firefly Luciferase. purified firefly luciferase, luminescence, 8 min. hit rate 2.2% among 72,000. AID 411, 2009. Potency, µM (doses to about 57.1 µM), inactives show at the top dose activity change, negative = inhibition, hits mostly inhibitors; also: % is scaled to controls: 0 for no effect and ±100 for the full control effect; nearly all actives have a fitted effect of over 40% in size
Target sequence (P08659 whole entry, looked up): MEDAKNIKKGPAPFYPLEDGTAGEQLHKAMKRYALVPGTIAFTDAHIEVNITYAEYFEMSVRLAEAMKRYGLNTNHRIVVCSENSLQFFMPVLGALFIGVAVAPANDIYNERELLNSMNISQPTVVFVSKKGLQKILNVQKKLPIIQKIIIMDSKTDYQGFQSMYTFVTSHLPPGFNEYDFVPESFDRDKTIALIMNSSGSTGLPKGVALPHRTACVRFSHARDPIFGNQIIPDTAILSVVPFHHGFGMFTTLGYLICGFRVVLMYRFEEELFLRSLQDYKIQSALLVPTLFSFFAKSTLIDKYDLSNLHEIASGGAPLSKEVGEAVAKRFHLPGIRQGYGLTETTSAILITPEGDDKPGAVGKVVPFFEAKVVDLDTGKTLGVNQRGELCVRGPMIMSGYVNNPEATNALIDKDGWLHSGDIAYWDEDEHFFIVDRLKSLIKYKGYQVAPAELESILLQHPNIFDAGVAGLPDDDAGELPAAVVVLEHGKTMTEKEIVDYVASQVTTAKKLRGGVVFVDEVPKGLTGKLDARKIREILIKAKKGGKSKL
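Here, luciferase activity is measured as luminescence following an 8 min room-temperature reaction at 10 uM ATP, pH 7.2. Every library sample is titrated.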
p53ts 32C tox = qHTS Screen for Compounds that Selectively Target Cancer Cells with p53 Mutations: Cytotoxicity of p53ts Cells at the Permissive Temperature; H1299-p53A138V at 32C, ATP luminescence viability, 24 h; Potency, µM (series often up to 46.1 µM), for the others: at the top dose activity change, negative = cytotoxicity, usual class: cytotoxic; hit rate 0.93% among 130,000;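 also: 0% = DMSO and -100% = full killing by reference compound; nearly all actives have a fitted effect of over 55% in size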
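Cells: H1299 p53ts (A138V), 600/well, pre-incubated 16–30 h at 37C. Cpd up to 46 uM, 24 h, 32C. Readout: ATPlite luminescence, 20 min RT. Normalization: DMSO vs tamoxifen 100 uM. AC50 by Hill equation.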
Imprint erasure = qHTS Assay for Compounds that Induce Erasure of Genomic Imprints; mouse ES Peg3-LacZ reporter, beta-gal luminescence, 40 h; AID 1948, 2009; hit rate 0.02% among 110,000; Potency, µM (top dose mostly 60.7 µM), for the others: top-dose activity change, positive = activation, most hits filed as activators
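Gelatin-coated wells received 300 freshly trypsinized female ES cells with a Peg3LacZ-Neo reporter on the maternal allele, then incubated 40 hours at 37C. BetaGlo was added for 5 minutes at room temperature before a single luminescence read.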
Tau fil binding = qHTS Assay for Tau Filament Binding. Microtubule-associated protein tau (Homo sapiens), P10636. recombinant tau filaments, thioflavin S fluorescence, 15 h; filaments grown with octadecylsulfate alongside compound. Potency, µM (titrated, usually from 57.1 µM), for the others: top-dose activity change, negative = inhibition. hit rate 2% among 71,000. AID 596, 2007;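 also: % is scaled to controls: 0 for no effect and ±100 for the full control effect; actives lower thioflavin S fluorescence by blocking filaments or displacing dye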
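ThS-based fibril read: tau 1 uM final, inducer ODS 30 uM final, 37 C for 15 h, ex 450/em 510 nm.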
An asterisk follows results filed as active; i = inactive; u = inconclusive; x = not tested or not shown; ! = a repeat was not active; [ ] = dose if it differs, or a comment. Calls follow the shape of the dose curve; as a rule, active = well fitted curve in the direction sought with a large enough effect; inconclusive = small, poorly fitted or top-dose-only effect, or another doubt; inactive = no such curve, though single readings can be large; an effect the other way counts as inactive or inconclusive. Potency is read from the fitted curve at half-maximal effect.

SMILES	p53ts 39C tox	FLuc inh	p53ts 32C tox	Imprint erasure	Tau fil binding
O=C(CSc1nc2ccccc2nc1Cc1ccccc1)NCc1ccccc1Cl	16%	x	-3%	-13%[10.9 µM]	x
O=C(NCC1CCCO1)c1c[nH]c2ccc(S(=O)(=O)Nc3cccc(C(F)(F)F)c3)cc2c1=O (configuration not stated)	-8%	x	8%	-14%[10.9 µM]	x
O=C(Nc1ccc(N2CCOCC2)c(Cl)c1)c1ncn[nH]1	u	20µM*	u	-39%	-11%
COc1ccc(Nc2cc(C(=O)NCCCN3CCN(C)CC3)c3ccccc3n2)c(OC)c1	u	-20%	u	-10%	13µM*
O=C(COc1ccccc1F)Nc1nnc(S(=O)(=O)N2CCCCCC2)s1	-6%	x	2%	-9%[10.9 µM]	x
CC(C)Oc1ccc(C(=O)Nc2nnc(SCC(=O)N3CCOCC3)s2)cc1	0.5µM*	x	0.63µM*	x	x
Cc1cccc2nc(-c3cccc(NS(=O)(=O)c4ccccc4)c3)cn12	-10%	x	4%	-6%[10.9 µM]	x
O=C(CSc1nc(-c2cccc(Cl)c2)nc2cc(=O)[nH]n12)Nc1ccccc1	-4%	x	6%	14%[10.9 µM]	x
CCc1ccc2oc(-c3cc(NC(=O)c4cc(OC)c(OC)c(OC)c4)ccc3O)nc2c1	14%	x	-30%	-5%[10.9 µM]	x
CCC(C)c1ccc2oc(-c3ccc(NC(=O)c4ncn[nH]4)cc3)nc2c1 (configuration not stated)	15%	u	20%	-37%	442%
Cc1ccc(-c2nc3cc(N)ccc3o2)c(C)c1	7%	-1%	9%	-12%	5%
Cc1ccc(CNC(=O)c2nc(SCc3ccccc3C)ncc2Cl)cc1	-8%	x	-3%	-10%[10.9 µM]	x
Cc1ccccc1C(=O)OCc1cc(=O)n2c(C)csc2n1	u	x	-10%	u	x
CCc1cccc(NC(=O)Cn2c(=O)n(CCC(=O)NCc3ccccc3Cl)c(=O)c3sccc32)c1	13µM*	x	u	-5%[10.9 µM]	x
CCC(CC)C(=O)Nc1ccccc1SCc1cc(=O)c2cccc(C)c2[nH]1	-1%	x	9%	7%[10.9 µM]	x
Cc1ccc(NC(=O)c2oc3ccccc3c2NC(=O)C2CCCCC2)cc1	36%	x	-2%	15%[10.9 µM]	x
c1ccc(C2Nc3ccccc3-c3nc4ccccc4n32)nc1 (configuration not stated)	x	4µM*	x	x	x
COC(=O)[C@@H]1CC[C@H](C)[C@@H](c2ccc(C)cc2)N1C(=O)c1ccc(/C=N\O[C@@H](C)c2cc(-c3c(C)cc(C)cc3C)no2)cc1	11%[9.22 µM]	-2%[11.4 µM]	-4%[9.22 µM]	x	x
COc1cccc(-c2nccc(N(C)Cc3ccco3)n2)c1	10µM*	-10%[2.29 µM]	10µM*	-60%	9%
O=C(N/N=C/c1cccs1)c1ccc2c(c1)OCO2	10µM*	x	8.9µM*	x	x
Cc1ccccc1-c1ccc(Nc2ccc(N3CCOCC3)cc2)nn1	-6%	-5%	-11%	-17%	16µM*
COc1ccc(Oc2ncc3nc(-c4ccc(F)cc4)c(=O)n(CCC#N)c3n2)cc1	1%	-1%[11.4 µM]	7%	-16%	-11%
CCc1ccc(C(=O)c2cn(CC(=O)Nc3ccc4c(c3)OCO4)c3cc(OC)c(OC)cc3c2=O)cc1	-12%	x	2%	-8%[10.9 µM]	x
COC(=O)C/C=C\[C@@H](C)[C@@H](/C=N\O[C@@H](C)CN1CCCCc2nc(C)c(C)cc21)OC	4%[9.22 µM]	1%[11.4 µM]	-2%[9.22 µM]	x	x
CCOC(=O)c1ccc(NC(=O)c2cc3sccc3n2Cc2ccc(Cl)cc2)cc1	-17%	x	0%	-6%[10.9 µM]	x
SMILES	p53ts 39C tox	FLuc inh	p53ts 32C tox	Imprint erasure	Tau fil binding
OCCN1CCN(CCC=C2c3ccccc3Sc3ccc(Cl)cc32)CC1	-10%[20.6 µM]	-4%[25.5 µM]	-7%[20.6 µM]	4%[16.8 µM]	34%[25.6 µM]
COC(=O)[C@@]1(C)CCC[C@@]2(C)c3ccc(O)c(C(C)C)c3CCC21 (some centres not stated)	20µM*	x	u	-36%	x
CCN(CC)S(=O)(=O)c1cc(C(=O)Nc2ccccc2C(=O)O)ccc1OC	u	20µM*	13µM*	-11%	10%
N#C/C(=C\c1c(N2CCC(C(N)=O)CC2)nc2ccccn2c1=O)S(=O)(=O)c1ccccc1	x	2%[25.5 µM]	x	x	x
CCCCCCCCCCCC1=C(O)C(=O)C=C(O)C1=O	13µM*	-17%	13µM*	-4%	3.2µM*
CCOc1ccc(-c2cc(NC(=O)c3c(F)cccc3F)c(C(=O)OC)s2)cc1	-6%	x	-5%	-8%[10.9 µM]	x
Clc1cccc(-c2nc(-c3ccccn3)no2)c1	3.2µM*	2.5µM*	5µM*	-93%	30%
Nc1ncnc2c1ncn2C1OC(CO)C(O)C1O (configuration not stated)	0%	x	18%	6%	x
COCCn1c(C)cc(C(=O)COC(=O)c2c(C)nn(Cc3ccccc3)c2C)c1C	11%	-3%	7%	10%	11%
COc1ccc(-c2noc(N(C)CC(=O)Nc3cccc(C(F)(F)F)c3)n2)cc1	-17%	25µM*	34%	-16%	12%
c1cnc(N2CCN(c3ncnc4c3oc3ccccc34)CC2)nc1	5%	-1%	3%	3%	3%
c1ccc2nc3c(nc2c1)[nH]c1ccccc13	u	16µM*	u	-68%	21%
COc1ccc(CC(=O)Nc2cccc(-c3nnc(-c4ccc(C)cc4)o3)c2)cc1OC	-9%	3.2µM*	u	-17%	i
COc1ccc(-c2cn3c(n2)sc2cc(C(=O)Nc4ccc(F)cc4Cl)ccc23)cc1	20µM*	x	-23%	-13%[10.9 µM]	x
CNc1nc(N2CCc3ccccc32)ncc1F	u	16µM*	u	-78%	-7%
COC(=O)c1c(-c2ccc(Cl)cc2)noc1N1CCN(c2ccc(C)cc2C)CC1	-30%	x	-9%	15%[10.9 µM]	x
CC(C)Nc1nc(C#N)nc(NC(C)C)n1	3%	2%	4%	-8%	13µM*
Cn1cc(C(=O)Nc2ccc(C#N)cc2)c2ccccc2c1=O	-23%	x	4%	-4%[10.9 µM]	x
CCOC(=O)N1CCc2c(sc(NCc3cccc(F)c3)c2C(=O)Nc2ccc(OCC)cc2)C1	12%	x	16%	13%[10.9 µM]	x
CCCCCCn1c(CN2CCN(CCO)CC2)nc2c1c(=O)n(C)c(=O)n2C	3.2µM*	-6%	2.5µM*	-82%	-10%
Cc1ccccc1-n1c(SCC(=O)Nc2ccc(Cl)cc2F)nnc1-c1cc2occc2n1C	x	x	1%	x	x
O=C(c1ccccc1)N1c2ncnn2C2(CCCCC2)[C@@H]2CCCC[C@@H]21	4%	x	-4%	-12%[10.9 µM]	x
Cc1ccc(-n2nc(C)c(C(=O)NCCCN3CCN(c4ccccc4F)CC3)c2-n2cccc2)cc1	13µM*	x	-9%	-18%[10.9 µM]	x
CNC(=O)c1cc2c(cn1)[nH]c1ccccc12	u	25µM*!	u	-9%	u
